Assay outcomes (PubChem BioAssay)
Giardia FBPA inh: qHTS Assay for Inhibitors of Fructose-1,6-bisphosphate Aldolase from Giardia Lamblia; A8B2U2; purified Giardia FBPA; Potency, µM (highest dose often 59.6 µM), for the others: at the top dose activity, negative = inhibition, most hits filed as inhibitors; 290,000 compounds, 0.71% hits; note: potency is the fitted concentration of half-maximal effect; nearly all actives have a fitted effect of over 55% in size
Target sequence (A8B2U2 whole entry, looked up): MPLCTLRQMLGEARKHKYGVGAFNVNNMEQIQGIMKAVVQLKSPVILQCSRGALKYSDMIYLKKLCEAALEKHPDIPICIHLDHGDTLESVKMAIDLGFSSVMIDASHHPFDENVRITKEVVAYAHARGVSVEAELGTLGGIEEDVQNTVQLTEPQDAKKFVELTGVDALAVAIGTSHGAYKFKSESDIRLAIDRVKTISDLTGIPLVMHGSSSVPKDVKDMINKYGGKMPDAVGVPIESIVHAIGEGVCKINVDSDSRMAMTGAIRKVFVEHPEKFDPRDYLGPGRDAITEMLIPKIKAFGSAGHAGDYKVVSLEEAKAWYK
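40 nM FBPA preincubated 10 min at RT with compound (up to 57.5 uM final), then substrate plus GAPDH/TPI/NAD/arsenate coupling and diaphorase/resazurin added. Fluorescence read after 20 min at RT, 525/598 nm.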
HCMV inh: qHTS Assay for inhibitors of the human cytomegalovirus (HCMV). HFF cells, HCMV-luciferase reporter, 72 h; stronger effect = lower value. activity change, negative = inhibition, % at 57.5 µM. 410,000 compounds, 4.5% hits. AID 1259415, 2018; in the data active = activity change below about -60%; inconclusive = no clear call, values can overlap the other calls; inactive = above about -39%
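Two-dose cell screen: HFF monolayers treated with compounds and infected with luciferase-expressing HCMV at 1 PFU/cell, 72 h at 37C, then lysed for luciferase measurement.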
FMDV inh: High Throughput Screening for Foot and Mouth Disease Virus Antivirals | FMDV antiviral cell-based qHTS | 410,000 compounds, 1.2% hits | Potency, µM (doses to about 57.9 µM), for the others: at the highest dose activity change, negative = inhibition, hits mostly inhibitors; calls by dose curve; tested in HEK293T cells; note: read-out not given here; potency is the fitted concentration of half-maximal effect; nearly all actives have a fitted effect of over 45% in size
Marburg entry inh: qHTS for inhibitors of binding or entry into cells for Marburg Virus. Marburg virus pseudotyped entry inhibition, cell reporter. Potency, µM (top dose mostly 37.8 µM), for the others: at the top dose activity change, negative = inhibition, actives largely listed as inhibitors. 300,000 compounds, 1.8% hits. AID 540276, 2011; calls by dose curve; tested in HEK293 cells; note: potency is the fitted concentration of half-maximal effect
HCV inh: qHTS Assay for Inhibitors of Hepatitis C Virus (HCV); Huh7.5.1 HCVcc-Cre infection, luciferase reporter, 44 h; 340,000 compounds, 3.4% hits; Potency, µM (series often up to 41.8 µM), inactives show at the top dose activity change, negative = inhibition, hits mostly inhibitors; note: potency is the fitted concentration of half-maximal effect
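A cell-based infection assay in which seeded cells (1,000 per well) receive test compound after 4 h, are inoculated with HCVcc-Cre at approximately 0.5 moi, and are incubated 44 h before luminescence detection.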
Lassa entry inh: qHTS for Inhibitors of binding or entry into cells for Lassa Virus; 300,000 compounds, 1.2% hits; Lassa virus pseudotype entry inhibition, cell reporter; Potency, µM (series often up to 37.9 µM), for the others: at the highest dose activity change, negative = inhibition, actives largely listed as inhibitors; AID 540256, 2011; calls by dose curve; tested in HEK293 cells; note: potency is the fitted concentration of half-maximal effect; nearly all actives have a fitted effect of over 50% in size
* = called active by the depositor; u = inconclusive; x = no result shown; ! = not confirmed by another sample; [ ] = another dose, or the depositor's remark. An excerpt weighted towards active compounds, which were near 8.3% of everything screened. Unless noted, calls come from the whole dose curve; as a rule, active = well fitted curve in the direction sought with a large enough effect; inconclusive = small, poorly fitted or top-dose-only effect, or another doubt; inactive = no such curve, though single readings can be large; an effect the other way counts as inactive or inconclusive. % is set by controls: 0 for no effect and ±100 for the full control effect.

SMILES	Giardia FBPA inh	HCMV inh	FMDV inh	Marburg entry inh	HCV inh	Lassa entry inh
Cc1ccc(N2CSC3=C(C#N)C(c4cccs4)CC(=O)N3C2)cc1 (centres undefined)	u	60.7	16.0%	x	-14.3%	x
Cn1cc(CN2CCOc3ccc(C(O)C4CCCCC4)cc3C2)cn1 (centres undefined)	x	x	-28.5%	x	x	x
COc1cccc(Cn2c(=O)c(C)nc3cnc(OCc4ccccc4)nc32)c1	2.5%	x	-20.3%	x	x	x
Cc1ccc(-c2c[n+]3c(n2-c2ccccc2)CCC3)cc1	2.3%	-95.8*	u	u	u	u
N#CC1=C(N)OC2=C(CCc3ccccc32)C1c1ccccc1 (centres undefined)	-9.9%	-92.5*	u	u	u	u
Cn1cc(CN2CCCC(C(=O)Nc3ccc(-c4cccc(F)c4)cc3)C2)cn1 (centres undefined)	x	-71.7*	u	x	u	x
O=C(CSc1ncnc2c1nnn2Cc1ccc(F)cc1)NC1CCCCC1	3.5%	-19.4	-27.6%	u	15.6%	-3.5%[46.1 µM]
COCCCNC(=O)c1cn(Cc2c(F)cccc2Cl)nn1	1.6%	-89.9*	4.0%	-6.0%[46.1 µM]	-16.0%	13.3%
CC(=O)c1c(C)[nH]c(C(=O)Nc2nccs2)c1C	-8.6%	55.5	52.6%	u	10µM*	u
COc1ccc(NC(=O)C2CC(c3c(F)cccc3Cl)=NO2)cc1 (centres undefined)	-2.4%	-10.3	28.8%	x	-3.8%	x
O=C(Nc1ccc(F)c(F)c1)c1ccc(F)c(S(=O)(=O)N2CCOCC2)c1	-0.5%	x	x	0.0%	x	x
COc1cc(CNCCCN2CCOCC2)cc(Br)c1OCc1ccc(Cl)cc1	12.2%	-99.5*	39.8µM*	x	1.78µM*	x
COc1ccc(OC)c(-c2csc(NC(=O)CSc3ccccc3)n2)c1	-5.8%	u	0.0%	u	u	16.4µM*
COc1ccc(OC)c(NCc2cccn2-c2nnc(N3CCC(C)CC3)s2)c1	x	u	23.2%	x	x	-19.7%[46.1 µM]
COc1ccc(-c2nc(CNS(=O)(=O)c3cccc(F)c3)cs2)cc1	x	u	-0.8%	-2.3%[46.1 µM]	x	-11.0%[46.1 µM]
Cc1ccc(C(=O)NC(=S)Nc2ccc(N3CCN(C(=O)c4ccco4)CC3)cc2)cc1	x	u	u	8.8%	11.2µM*	-6.4%
CC#CCN1c2ccccc2[C@]23C[C@@H](C(=O)OC)N(S(=O)(=O)c4c(C)noc4C)C2=NC(C(=O)OC)=C(C(=O)OC)[C@H]13	-2.2%[12.9 µM]	x	x	x	x	x
COc1ccc(/C(N)=N/OC(=O)c2ccc3c(c2)OCO3)cc1OC	1.1%	169.4	x	u	8.91µM*	u
CNS(=O)(=O)c1cc(-c2nnc(Nc3ccc(NC(C)=O)cc3)c3ccccc23)ccc1C	7.8%	-65.8*	50.6%	u	-28.7%	-3.6%
Cc1ccc2nc(Nc3nc(CSc4nnc(C)s4)cc(=O)[nH]3)nc(C)c2c1	-4.5%	-80.8*	-5.1%	3.1%[46.1 µM]	u	x
O=S(=O)(c1ccc(N=C2NN=C(c3cc(F)ccc3F)CS2)cc1)N1CCOCC1	-10.2%	-98.8*	-28.7%	5.01µM*	22.4µM*	12.6µM*
COc1ccc(CCC(=O)NC2CC(=O)N(c3ccc(C)c(C)c3)C2)cc1 (centres undefined)	x	64.6	-11.9%	x	x	-3.9%[46.1 µM]
Cc1ccc(C(=O)N2c3ccc(C)cc3C(C)(c3ccccc3)CC2(C)C)cc1 (centres undefined)	x	u	0.0%	x	x	14.6%[46.1 µM]
Cc1onc(-c2c(Cl)cccc2Cl)c1C(=O)N[C@@H]1C(=O)N2[C@@H]1SC(C)(C)[C@@H]2C(=O)O	-12.2%	42.4	-11.1%	x	0.501µM*!	x
CN(C)c1ccc(/C=C2/SC(=O)N(CCN=C3NS(=O)(=O)c4ccccc43)C2=O)cc1	-5.1%	24.0	29.3%	19.8%	-25.6%	-24.5%
Cc1ccc(C(O)(C(=O)NNc2ccccn2)c2ccc(C)cc2)cc1	-9.3%	u	-17.7%	-5.5%[46.1 µM]	-17.1%	-8.9%
C/C(=N\NC(=S)NCc1ccccc1)c1ccc(C(C)(C)C)cc1	-0.9%	17.1	-10.6%	u	-21.5%	0.461µM*
